Results as given in the supplement of paper PMC11732987, “Enantioselective OTUD7B fragment discovery through chemoproteomics screening and high-throughput optimisation” (Communications Chemistry, 2025).

Tests used:
Test in all cases: log2 ratio of Biotin-Ahx-Ub-VS probe labelling (fragment/DMSO); higher = less target engagement (more negative = stronger competition), active = hit call of the paper (q ≤ 0.05, log2 ratio ≤ -1)
Details in all cases: compound concentration: 200 uM; treatment time: 3 h
USP42 = biological target: T1, USP42 (UniProt Q9H9J4)
T1 sequence (whole entry): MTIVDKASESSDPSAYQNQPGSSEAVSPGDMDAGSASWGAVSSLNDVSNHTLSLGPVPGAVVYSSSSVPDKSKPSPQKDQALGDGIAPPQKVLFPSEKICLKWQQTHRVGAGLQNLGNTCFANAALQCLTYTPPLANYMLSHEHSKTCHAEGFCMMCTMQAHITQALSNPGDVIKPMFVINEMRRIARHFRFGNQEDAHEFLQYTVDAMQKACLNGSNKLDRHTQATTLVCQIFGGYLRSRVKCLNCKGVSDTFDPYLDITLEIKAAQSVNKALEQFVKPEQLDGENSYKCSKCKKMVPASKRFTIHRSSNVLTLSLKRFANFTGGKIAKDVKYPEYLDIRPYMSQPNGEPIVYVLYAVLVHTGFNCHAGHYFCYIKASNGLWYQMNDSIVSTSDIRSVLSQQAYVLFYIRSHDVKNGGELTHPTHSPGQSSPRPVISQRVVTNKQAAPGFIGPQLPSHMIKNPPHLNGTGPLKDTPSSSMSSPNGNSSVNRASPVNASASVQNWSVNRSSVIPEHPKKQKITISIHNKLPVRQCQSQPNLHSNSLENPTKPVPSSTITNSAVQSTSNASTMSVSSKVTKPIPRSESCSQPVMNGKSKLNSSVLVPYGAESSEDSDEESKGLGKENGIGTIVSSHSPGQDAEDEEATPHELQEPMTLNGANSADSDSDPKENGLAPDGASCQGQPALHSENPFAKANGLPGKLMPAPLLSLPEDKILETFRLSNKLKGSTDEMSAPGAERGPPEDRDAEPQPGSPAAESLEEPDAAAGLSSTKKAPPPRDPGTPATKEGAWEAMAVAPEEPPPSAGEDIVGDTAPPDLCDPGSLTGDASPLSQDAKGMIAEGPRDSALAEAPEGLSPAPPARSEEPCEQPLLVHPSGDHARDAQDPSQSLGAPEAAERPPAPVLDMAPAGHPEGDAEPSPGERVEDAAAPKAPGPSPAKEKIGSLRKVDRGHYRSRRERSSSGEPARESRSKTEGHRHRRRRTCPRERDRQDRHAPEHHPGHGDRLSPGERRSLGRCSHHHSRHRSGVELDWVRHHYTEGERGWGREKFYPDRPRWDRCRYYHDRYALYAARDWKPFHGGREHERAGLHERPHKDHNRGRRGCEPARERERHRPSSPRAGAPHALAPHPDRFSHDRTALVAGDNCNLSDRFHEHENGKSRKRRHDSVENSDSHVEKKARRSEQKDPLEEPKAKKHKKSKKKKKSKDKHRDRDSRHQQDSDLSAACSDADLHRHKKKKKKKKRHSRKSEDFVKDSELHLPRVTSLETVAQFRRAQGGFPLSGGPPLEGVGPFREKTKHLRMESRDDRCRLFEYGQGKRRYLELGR
Outline: (§1)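 HEK293T lysate (495 µg per sample, in Tris/CHAPS/IGEPAL buffer with protease inhibitors) was exposed in triplicate for 3 h to fragment at 200 µM or to vehicle, then to Biotin-Ahx-Ub-VS at 0.5 µM final for 1 h. Labelled DUBs were enriched on NeutrAvidin, digested with LysC and trypsin, and analysed by diaPASEF LC-MS/MS. Spectronaut label-free quantities were normalised to the global median, and values are average log2 ratios of fragment over vehicle from an unpaired t-test. Only proteins with ≥2 unique peptides were used.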

USP46 = USP46 (UniProt P62068)
Sequence of USP46 (P62068 whole entry): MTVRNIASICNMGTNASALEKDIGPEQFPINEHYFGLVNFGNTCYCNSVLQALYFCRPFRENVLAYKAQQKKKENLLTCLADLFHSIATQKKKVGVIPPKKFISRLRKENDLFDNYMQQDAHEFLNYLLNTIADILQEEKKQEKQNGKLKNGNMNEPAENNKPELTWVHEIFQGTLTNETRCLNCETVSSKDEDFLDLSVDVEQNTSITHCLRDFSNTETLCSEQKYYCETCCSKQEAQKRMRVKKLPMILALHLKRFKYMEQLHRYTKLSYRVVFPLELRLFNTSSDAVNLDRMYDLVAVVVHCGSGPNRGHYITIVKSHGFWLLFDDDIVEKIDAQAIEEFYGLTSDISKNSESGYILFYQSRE
Outline: as §1

USP47 = biological target: T2, USP47 (UniProt Q96K76)
T2 sequence (whole entry): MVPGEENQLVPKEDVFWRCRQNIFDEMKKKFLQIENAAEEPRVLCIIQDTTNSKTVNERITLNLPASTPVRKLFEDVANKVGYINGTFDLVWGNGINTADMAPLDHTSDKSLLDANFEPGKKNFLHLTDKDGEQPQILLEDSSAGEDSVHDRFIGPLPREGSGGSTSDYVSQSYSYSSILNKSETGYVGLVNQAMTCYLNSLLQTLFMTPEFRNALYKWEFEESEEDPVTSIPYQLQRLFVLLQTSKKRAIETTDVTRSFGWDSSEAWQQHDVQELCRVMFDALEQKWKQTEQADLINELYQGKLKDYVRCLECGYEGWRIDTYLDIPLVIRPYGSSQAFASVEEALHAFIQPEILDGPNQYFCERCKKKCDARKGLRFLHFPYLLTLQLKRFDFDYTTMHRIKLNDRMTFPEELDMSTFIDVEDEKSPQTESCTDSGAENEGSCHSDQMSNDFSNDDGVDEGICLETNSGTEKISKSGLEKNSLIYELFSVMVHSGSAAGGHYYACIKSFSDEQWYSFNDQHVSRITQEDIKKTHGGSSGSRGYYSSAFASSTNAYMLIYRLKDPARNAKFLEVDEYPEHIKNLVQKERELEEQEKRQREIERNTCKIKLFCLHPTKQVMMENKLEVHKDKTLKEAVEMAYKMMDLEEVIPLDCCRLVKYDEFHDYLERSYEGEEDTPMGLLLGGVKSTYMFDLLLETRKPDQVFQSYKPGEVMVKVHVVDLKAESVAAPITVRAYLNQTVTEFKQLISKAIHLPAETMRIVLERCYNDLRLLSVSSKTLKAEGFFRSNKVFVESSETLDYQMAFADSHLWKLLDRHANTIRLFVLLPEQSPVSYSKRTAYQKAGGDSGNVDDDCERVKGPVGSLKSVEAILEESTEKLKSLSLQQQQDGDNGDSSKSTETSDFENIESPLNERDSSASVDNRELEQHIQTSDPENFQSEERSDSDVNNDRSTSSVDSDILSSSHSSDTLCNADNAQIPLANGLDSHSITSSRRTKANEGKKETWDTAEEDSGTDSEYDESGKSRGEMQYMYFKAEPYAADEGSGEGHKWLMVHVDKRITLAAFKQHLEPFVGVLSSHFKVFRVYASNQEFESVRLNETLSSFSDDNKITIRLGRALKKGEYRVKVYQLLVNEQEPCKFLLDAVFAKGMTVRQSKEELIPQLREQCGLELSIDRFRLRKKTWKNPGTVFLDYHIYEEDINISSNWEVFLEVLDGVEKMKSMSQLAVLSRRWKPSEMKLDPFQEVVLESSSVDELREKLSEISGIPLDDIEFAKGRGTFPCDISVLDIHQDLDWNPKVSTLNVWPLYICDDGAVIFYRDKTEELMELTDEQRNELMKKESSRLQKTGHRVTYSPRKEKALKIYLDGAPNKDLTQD
Outline: as §1

USP48 = biological target: T3, USP48 (UniProt Q86UV5)
T3 sequence (whole entry): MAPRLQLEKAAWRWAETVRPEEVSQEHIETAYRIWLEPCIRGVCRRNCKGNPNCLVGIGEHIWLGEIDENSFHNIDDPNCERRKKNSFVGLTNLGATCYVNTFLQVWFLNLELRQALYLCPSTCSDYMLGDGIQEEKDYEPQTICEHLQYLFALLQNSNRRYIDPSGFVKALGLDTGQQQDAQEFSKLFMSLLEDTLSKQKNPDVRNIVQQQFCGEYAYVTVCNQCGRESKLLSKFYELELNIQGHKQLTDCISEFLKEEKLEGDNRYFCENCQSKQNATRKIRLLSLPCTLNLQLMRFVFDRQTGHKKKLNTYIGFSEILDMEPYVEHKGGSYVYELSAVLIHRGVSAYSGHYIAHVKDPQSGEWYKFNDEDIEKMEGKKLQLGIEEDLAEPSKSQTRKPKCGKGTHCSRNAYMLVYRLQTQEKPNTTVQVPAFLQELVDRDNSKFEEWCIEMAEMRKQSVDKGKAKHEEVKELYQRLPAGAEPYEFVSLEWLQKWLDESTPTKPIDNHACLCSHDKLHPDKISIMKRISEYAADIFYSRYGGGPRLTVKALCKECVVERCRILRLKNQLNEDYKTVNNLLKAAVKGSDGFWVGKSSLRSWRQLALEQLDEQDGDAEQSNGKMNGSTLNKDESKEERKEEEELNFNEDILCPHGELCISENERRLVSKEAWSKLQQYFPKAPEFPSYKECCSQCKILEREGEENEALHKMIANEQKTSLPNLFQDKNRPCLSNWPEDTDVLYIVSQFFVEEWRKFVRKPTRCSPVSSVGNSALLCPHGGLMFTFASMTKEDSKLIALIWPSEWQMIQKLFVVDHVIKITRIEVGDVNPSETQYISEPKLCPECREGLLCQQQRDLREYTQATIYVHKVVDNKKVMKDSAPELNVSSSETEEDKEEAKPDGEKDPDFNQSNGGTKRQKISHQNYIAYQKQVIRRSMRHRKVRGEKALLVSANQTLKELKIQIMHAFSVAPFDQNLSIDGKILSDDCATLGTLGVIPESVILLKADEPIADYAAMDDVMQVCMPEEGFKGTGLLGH
Outline: as §1

USP5 = biological target: T4, USP5 (UniProt P45974)
T4 sequence (whole entry): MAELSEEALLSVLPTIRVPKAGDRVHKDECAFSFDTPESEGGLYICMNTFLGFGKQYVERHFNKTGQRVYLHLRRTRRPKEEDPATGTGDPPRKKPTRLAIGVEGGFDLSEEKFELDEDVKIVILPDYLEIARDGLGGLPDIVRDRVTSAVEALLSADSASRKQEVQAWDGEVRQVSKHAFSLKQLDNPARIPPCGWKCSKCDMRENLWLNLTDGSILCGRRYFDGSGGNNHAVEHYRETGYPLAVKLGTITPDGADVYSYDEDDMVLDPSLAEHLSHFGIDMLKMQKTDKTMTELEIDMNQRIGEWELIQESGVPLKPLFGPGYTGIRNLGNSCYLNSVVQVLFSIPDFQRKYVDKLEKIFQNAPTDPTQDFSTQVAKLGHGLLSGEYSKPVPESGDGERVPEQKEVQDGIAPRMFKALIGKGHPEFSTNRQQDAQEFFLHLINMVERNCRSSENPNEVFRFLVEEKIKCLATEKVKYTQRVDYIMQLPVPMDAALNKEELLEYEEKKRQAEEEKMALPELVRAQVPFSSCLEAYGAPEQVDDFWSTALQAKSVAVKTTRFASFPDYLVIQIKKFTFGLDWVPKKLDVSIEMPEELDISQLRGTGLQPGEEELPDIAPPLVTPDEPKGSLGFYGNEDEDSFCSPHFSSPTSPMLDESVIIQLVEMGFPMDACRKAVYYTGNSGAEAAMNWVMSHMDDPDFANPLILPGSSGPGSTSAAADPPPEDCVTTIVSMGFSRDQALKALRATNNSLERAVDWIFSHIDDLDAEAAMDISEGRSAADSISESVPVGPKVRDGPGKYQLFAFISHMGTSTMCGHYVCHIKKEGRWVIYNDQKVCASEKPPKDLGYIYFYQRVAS
Outline: as §1

USP54 = USP54 (UniProt Q70EL1)
Sequence of USP54 (Q70EL1 whole entry): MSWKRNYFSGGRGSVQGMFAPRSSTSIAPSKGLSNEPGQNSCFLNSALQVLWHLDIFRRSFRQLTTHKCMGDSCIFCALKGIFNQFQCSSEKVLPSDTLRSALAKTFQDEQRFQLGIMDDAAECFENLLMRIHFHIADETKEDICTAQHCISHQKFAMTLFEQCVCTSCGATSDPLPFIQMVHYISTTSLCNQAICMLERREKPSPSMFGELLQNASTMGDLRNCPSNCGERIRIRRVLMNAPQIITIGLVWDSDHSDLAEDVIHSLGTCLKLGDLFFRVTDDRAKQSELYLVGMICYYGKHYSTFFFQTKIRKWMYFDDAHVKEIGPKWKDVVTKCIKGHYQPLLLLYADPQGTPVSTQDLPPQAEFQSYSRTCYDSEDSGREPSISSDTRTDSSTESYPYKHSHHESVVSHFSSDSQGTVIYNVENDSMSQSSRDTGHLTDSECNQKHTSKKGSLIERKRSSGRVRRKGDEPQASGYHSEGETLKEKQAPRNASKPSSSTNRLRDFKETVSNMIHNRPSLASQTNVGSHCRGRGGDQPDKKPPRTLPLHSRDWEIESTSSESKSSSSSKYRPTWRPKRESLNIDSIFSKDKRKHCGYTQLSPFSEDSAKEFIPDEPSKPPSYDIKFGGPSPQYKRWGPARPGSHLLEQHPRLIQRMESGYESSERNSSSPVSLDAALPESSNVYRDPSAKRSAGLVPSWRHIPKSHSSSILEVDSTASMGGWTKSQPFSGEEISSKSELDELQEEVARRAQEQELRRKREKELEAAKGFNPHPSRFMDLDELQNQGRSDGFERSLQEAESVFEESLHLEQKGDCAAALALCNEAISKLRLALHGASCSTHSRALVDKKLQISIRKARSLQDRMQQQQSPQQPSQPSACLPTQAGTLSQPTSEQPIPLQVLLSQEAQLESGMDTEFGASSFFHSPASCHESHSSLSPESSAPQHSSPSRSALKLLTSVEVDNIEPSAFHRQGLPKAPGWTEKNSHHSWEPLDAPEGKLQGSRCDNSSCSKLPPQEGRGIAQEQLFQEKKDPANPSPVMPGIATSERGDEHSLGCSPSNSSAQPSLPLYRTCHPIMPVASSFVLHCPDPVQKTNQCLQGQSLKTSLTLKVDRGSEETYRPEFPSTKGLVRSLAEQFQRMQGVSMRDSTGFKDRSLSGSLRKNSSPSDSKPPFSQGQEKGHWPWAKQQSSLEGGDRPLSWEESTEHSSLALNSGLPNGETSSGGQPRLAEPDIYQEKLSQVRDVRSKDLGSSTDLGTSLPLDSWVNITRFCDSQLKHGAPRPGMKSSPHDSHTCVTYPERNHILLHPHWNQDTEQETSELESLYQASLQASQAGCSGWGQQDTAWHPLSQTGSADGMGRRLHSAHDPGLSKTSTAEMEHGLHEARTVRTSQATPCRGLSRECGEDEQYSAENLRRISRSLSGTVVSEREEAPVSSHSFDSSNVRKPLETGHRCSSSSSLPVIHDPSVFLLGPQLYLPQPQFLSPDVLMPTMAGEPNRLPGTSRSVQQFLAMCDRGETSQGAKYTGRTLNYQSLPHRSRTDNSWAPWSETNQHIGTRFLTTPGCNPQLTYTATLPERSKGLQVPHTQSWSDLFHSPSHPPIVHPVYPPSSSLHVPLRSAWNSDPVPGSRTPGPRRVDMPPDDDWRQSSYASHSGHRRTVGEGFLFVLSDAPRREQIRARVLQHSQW
Outline: as §1

USP7 = USP7 (UniProt Q93009)
Sequence of USP7 (Q93009 whole entry, looked up): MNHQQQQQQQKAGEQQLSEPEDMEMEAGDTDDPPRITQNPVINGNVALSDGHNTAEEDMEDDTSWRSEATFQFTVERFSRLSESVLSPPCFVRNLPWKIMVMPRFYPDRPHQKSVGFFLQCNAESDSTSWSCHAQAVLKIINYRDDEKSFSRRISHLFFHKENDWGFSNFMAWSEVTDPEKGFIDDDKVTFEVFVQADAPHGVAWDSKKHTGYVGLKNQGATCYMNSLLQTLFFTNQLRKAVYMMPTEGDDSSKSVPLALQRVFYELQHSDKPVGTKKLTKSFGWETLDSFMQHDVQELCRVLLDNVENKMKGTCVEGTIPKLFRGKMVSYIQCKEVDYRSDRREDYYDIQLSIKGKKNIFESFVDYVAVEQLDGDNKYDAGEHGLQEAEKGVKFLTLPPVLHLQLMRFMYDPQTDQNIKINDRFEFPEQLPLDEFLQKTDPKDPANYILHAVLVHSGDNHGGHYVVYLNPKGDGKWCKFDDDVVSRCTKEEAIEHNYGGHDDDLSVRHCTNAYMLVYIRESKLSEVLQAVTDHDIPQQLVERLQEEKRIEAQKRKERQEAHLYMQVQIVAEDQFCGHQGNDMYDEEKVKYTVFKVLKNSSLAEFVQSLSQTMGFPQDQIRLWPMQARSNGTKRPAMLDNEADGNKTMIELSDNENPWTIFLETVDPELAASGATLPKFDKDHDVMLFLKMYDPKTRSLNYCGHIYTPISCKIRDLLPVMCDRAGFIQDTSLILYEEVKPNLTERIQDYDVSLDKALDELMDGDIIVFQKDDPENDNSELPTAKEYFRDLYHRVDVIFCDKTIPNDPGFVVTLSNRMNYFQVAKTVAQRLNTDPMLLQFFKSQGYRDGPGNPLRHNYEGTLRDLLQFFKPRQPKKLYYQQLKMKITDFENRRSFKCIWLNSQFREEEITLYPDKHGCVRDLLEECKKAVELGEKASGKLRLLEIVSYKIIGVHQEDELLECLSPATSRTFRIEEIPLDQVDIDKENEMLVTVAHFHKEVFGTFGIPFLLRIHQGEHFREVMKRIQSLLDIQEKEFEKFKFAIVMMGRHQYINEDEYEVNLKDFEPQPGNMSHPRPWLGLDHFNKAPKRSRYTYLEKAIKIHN
Outline: as §1

USP8 = biological target: T5, USP8 (UniProt P40818)
T5 sequence (whole entry): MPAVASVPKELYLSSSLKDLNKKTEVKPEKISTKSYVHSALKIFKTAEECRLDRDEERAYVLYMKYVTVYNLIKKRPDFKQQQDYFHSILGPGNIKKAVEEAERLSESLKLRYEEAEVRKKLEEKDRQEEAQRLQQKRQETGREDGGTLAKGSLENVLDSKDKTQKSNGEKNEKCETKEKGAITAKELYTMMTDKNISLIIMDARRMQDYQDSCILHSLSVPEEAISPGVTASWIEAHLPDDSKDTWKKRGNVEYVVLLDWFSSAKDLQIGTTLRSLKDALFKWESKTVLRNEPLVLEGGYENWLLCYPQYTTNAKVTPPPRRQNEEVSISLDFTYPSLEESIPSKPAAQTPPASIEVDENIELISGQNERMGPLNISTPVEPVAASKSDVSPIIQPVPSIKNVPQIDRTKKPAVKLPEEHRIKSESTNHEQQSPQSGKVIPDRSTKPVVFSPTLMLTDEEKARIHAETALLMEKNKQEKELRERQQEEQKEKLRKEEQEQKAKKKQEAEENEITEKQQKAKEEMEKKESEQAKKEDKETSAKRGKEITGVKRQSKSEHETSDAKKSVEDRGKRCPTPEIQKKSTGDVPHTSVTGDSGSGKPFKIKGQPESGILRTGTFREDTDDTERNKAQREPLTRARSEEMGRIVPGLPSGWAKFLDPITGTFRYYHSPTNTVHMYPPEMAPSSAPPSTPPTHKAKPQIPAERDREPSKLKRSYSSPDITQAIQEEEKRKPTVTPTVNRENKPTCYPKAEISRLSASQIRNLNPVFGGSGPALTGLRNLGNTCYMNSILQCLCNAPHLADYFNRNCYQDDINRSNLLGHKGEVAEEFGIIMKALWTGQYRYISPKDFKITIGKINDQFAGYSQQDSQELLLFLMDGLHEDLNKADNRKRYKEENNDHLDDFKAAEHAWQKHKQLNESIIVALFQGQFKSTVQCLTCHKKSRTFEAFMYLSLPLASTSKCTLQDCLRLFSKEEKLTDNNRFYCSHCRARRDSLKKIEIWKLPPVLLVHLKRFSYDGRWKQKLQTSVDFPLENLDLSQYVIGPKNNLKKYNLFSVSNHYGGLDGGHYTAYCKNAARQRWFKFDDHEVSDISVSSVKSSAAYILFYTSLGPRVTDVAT
Outline: as §1

Measured: log2 ratio of Biotin-Ahx-Ub-VS probe labelling

O=C(CCl)NCC(=O)N1CCCC1
inactive: USP42 0.103 | USP46 0.0751 | USP47 0.107 | USP48 -0.00296 | USP5 0.205 | USP54 0.812 | USP7 -0.0345 | USP8 -0.434
